# Data reported in ChEMBL document CHEMBL3988442, “University of Dundee, Small-Polar-MMV Screening Library” (2021).
# Among all 66,000 compounds or so, about 960 (1.5%) showed an effect of 50% or more. The entries come from a sample that favours strong results as a whole.
# Test system: Trypanosoma brucei
# Experiment: Trypanosoma brucei 72 hour study
# Format: functional, organism-based
# Design: scale not given: in the data most compounds retested in dose-response had high values
smiles,measurement,setting,value
CN(Cc1ccc2c(c1)OCCO2)Cc1nc2c(cnn2C)c(=O)[nH]1,Percent Effect,"30.3 µM, […]",4.999%
CS(=O)(=O)N1CCO[C@@H]2CCN(Cc3ccncc3)CC[C@H]21.O=C(O)C(F)(F)F.O=C(O)C(F)(F)F,Percent Effect,"30.3 µM, […]",-50.12%
COc1ccc(Cl)cc1S(=O)(=O)N1C[C@@H]2CC[C@H](C1)N(C)C2=O,Percent Effect,"30 µM, 30.03 µM",12.03%
O=C(O)C(F)(F)F.O=c1ccc2c(n1CC1CCOCC1)CCN(Cc1ccoc1)CC2,Percent Effect,"30 µM, 30.03 µM",-13.76%
COCCNC(=O)[C@H]1CN(Cc2cccs2)C[C@H]2OCC[C@@H]12.O=C(O)C(F)(F)F,Percent Effect,"30 µM, 30.03 µM",-47.27%
Cc1ccc(CN2C[C@@H]3CCCO[C@@H]3[C@H](N(C)Cc3ccco3)C2)s1.O=C(O)C(F)(F)F.O=C(O)C(F)(F)F,Percent Effect,"30 µM, 30.03 µM",26.16%
COCCN1CCOCC12CCN(c1cnccn1)CC2.O=C(O)C(F)(F)F,Percent Effect,"30.3 µM, […]",-82.27%
Cn1c(C2CC2)nc2c1CCN(CCOc1ccc(C#N)cc1)C2,Percent Effect,"30 µM, 30.03 µM",41.84%
Cn1c(C2CC2)nc2c1CCN(CCOc1cccc(F)c1)C2,Percent Effect,"30.3 µM, […]",33.25%
same,Percent Effect,"10 mM, 10 mM as filed; unlikely as a test dose",-49.38%
Cn1c(C2CC2)nc2c1CCN(CCOc1ccccc1C#N)C2,Percent Effect,"30.3 µM, […]",73.03%
same,Percent Effect,"10 mM, 10 mM as filed; unlikely as a test dose",81.28%
Cc1cc(CN2CCN(C(=O)NC(C)Cn3ccnc3)CC2)on1 (stereo not drawn),Percent Effect,"30.3 µM, […]",-36.86%
O=C(N1CCCO1)[C@@]12CCO[C@@H]1CCN(C1CCCCC1)C2.O=C(O)C(F)(F)F,Percent Effect,"30 µM, 30.03 µM",51.2%
O=C(N1CCOCC1)[C@@]12CCO[C@@H]1CCN(C1CCC1)C2.O=C(O)C(F)(F)F,Percent Effect,"30 µM, 30.03 µM",-13.96%
O=C(N1CCOCC1)[C@@]12CCO[C@@H]1CCN(C1CCCCC1)C2.O=C(O)C(F)(F)F,Percent Effect,"30 µM, 30.03 µM",-10.39%
Cc1nnn2c1COC(CNCc1nccs1)C2.O=C(O)C(F)(F)F (stereo not drawn),Percent Effect,"30 µM, 30.03 µM",2.897%
Cc1cnn(CCNCC(O)COc2cc(Cl)ccc2Cl)c1 (stereo not drawn),Percent Effect,10 µM,13.76%
Cc1ccc(-c2ccccc2CC2(C(=O)NC(C)C)CCCNC2)cc1 (stereo not drawn),Percent Effect,"30.3 µM, […]",73.8%
CC(C)NC(=O)C1(Cc2ccccc2-c2ccccc2)CCCNC1 (stereo not drawn),Percent Effect,"30.3 µM, […]",-11.23%
O=C(NCCO)C1(Cc2ccccc2-c2ccncc2)CCOCC1,Percent Effect,"30.3 µM, […]",-12.36%
CC(C)NC(=O)C1(Cc2ccccc2-c2cccs2)CCNC1 (stereo not drawn),Percent Effect,"30.3 µM, […]",100.3%
NC(=O)C1(Cc2ccccc2-c2cncnc2)CCCNC1 (stereo not drawn),Percent Effect,"30.3 µM, […]",-3.769%
Cl.O=C(O)C1(Cc2ccc(-c3cccs3)cc2)CCNC1 (stereo not drawn),Percent Effect,"30.3 µM, […]",15.36%
CC(C)NC(=O)C1(Cc2ccccc2-c2cncnc2)CCCNC1 (stereo not drawn),Percent Effect,"30.3 µM, […]",-17.52%
Cl.O=C(O)C1(Cc2cccc(-c3cccs3)c2)CCCNC1 (stereo not drawn),Percent Effect,"30.3 µM, […]",-23.63%
O=C(NC1CC1)C1(Cc2ccccc2-c2ccncc2)CCOCC1,Percent Effect,"30.3 µM, […]",-2.257%
Cl.O=C(N1CCCC1)C1(Cc2ccc(-c3cccs3)cc2)CCNC1 (stereo not drawn),Percent Effect,"30.3 µM, […]",100.9%
CC(C)CNC(=O)C1(Cc2ccccc2-c2ccccc2)CCNC1 (stereo not drawn),Percent Effect,"30.3 µM, […]",-113.5%
CC(C)CNC(=O)C1(Cc2ccccc2-c2cccs2)CCNC1 (stereo not drawn),Percent Effect,"30.3 µM, […]",100.9%
COc1ccccc1CN(C)C(=O)CN1CC(n2nc(C)cc2C)C1,Percent Effect,"30 µM, 30.03 µM",35.21%
CCC(NC(=O)C1CCN(S(C)(=O)=O)CC1)c1ccc(OC)cc1 (stereo not drawn),Percent Effect,"30 µM, 30.03 µM",-21.57%
Cl.O=C(NCc1ccccc1F)C1=NOC2(CCNC2)C1 (stereo not drawn),Percent Effect,"30 µM, 30.03 µM",32.02%
O=C(O)C(F)(F)F.O=C(O)C(F)(F)F.c1cncc(OCC2CN(Cc3nccs3)Cc3nccn3C2)c1 (stereo not drawn),Percent Effect,"30.3 µM, […]",-9.916%
Cc1cc(F)ccc1S(=O)(=O)NCC(O)c1cccn1C (stereo not drawn),Percent Effect,"30.3 µM, […]",2.147%
Cc1cccc(Cc2nc3c([nH]2)CCCNC3=O)c1,Percent Effect,"30 µM, 30.03 µM",-3.182%
O=C(Cc1ccccn1)N1CCC2(CC1)CC(Oc1ccccn1)CO2.O=C(O)C(F)(F)F.O=C(O)C(F)(F)F (stereo not drawn),Percent Effect,"30 µM, 30.03 µM",23.31%
O=C(COC1CCCC1)N1C[C@@H]2COC[C@]2(COc2cccnc2)C1.O=C(O)C(F)(F)F,Percent Effect,"30.3 µM, […]",-69.72%
CCC(C)Oc1ccc(CNCCc2c[nH]cn2)cc1Cl (stereo not drawn),Percent Effect,"30 µM, 30.03 µM",-7.702%
O=C(c1cnn(-c2ccccc2F)c1)N1CCN(CCO)CC1,Percent Effect,"30 µM, 30.03 µM",1.358%
CCCn1cc(-c2cc(-c3ccoc3)c(C#N)c(N)n2)c(C)n1,Percent Effect,"30 µM, 30.03 µM",-1.944%
CN(Cc1ccc(C#N)cc1)c1ncc(C(N)=O)cc1Cl,Percent Effect,"30.3 µM, […]",12.46%
COc1cc(OC)cc(C2NC(=O)CN2Cc2ccc(Br)cc2)c1 (stereo not drawn),Percent Effect,"30 µM, 30.03 µM",-25.05%
COCCNc1ccc(CC2CCCNC2)cn1.Cl (stereo not drawn),Percent Effect,"30.3 µM, […]",0.7781%
Cc1nn(C)cc1CNCc1ccc(N(C)C)cc1,Percent Effect,"30.3 µM, […]",-17.42%
NC(=O)NC(=O)CCN(Cc1ccccc1)CC1CCOCC1,Percent Effect,"30 µM, 30.03 µM",-38.3%
Cc1cccc(CN2CCc3cc(C(=O)O)c(N(C)C)nc3CC2)n1.O=C(O)C(F)(F)F.O=C(O)C(F)(F)F,Percent Effect,"30.3 µM, […]",-4.937%
CCC1CN(C)c2ccccc2CN1CCn1cncn1 (stereo not drawn),Percent Effect,"30 µM, 30.03 µM",56.46%
CN(c1ccncn1)C1CC2(CCN(C(=O)Cc3cccs3)C2)C1 (stereo not drawn),Percent Effect,"30.3 µM, […]",-10.04%
Cc1nn(C)c2nc(-c3ccccn3)nc(NCCC3CCCN3C)c12 (stereo not drawn),Percent Effect,"30 µM, 30.03 µM",-75.32%
COc1ccc(CC(=O)N2Cc3nccn3CC(CN(C)C)C2)cc1.O=C(O)C(F)(F)F (stereo not drawn),Percent Effect,"30 µM, 30.03 µM",-47.37%
CCCn1cc(-c2cc(-c3c[nH]cn3)c(C#N)c(N)n2)c(C)n1,Percent Effect,"30 µM, 30.03 µM",58.89%
CCCn1cc(S(=O)(=O)N[C@H]2CN(CCO)C[C@@H]2C2CC2)cn1,Percent Effect,"30 µM, 30.03 µM",-20.35%
COc1c(C)cnc(CN(C)C2CCN(C3CCOCC3)CC2)c1C,Percent Effect,"30 µM, 30.03 µM",-11.24%
CC1(C)CNC(=O)c2nc(-c3n[nH]c(=O)[nH]3)[nH]c2C1,Percent Effect,"30 µM, 30.03 µM",-63.36%
Cc1oncc1C(=O)N1CC[C@H]2[C@H](C[C@@H](CN(C)C)N2CC2CC2)C1.O=C(O)C(F)(F)F.O=C(O)C(F)(F)F,Percent Effect,"30.3 µM, […]",-0.8006%
Cc1c[nH]nc1C1CCN(C(=O)Cn2cccn2)C1 (stereo not drawn),Percent Effect,"30.3 µM, […]",-30.39%
O=C(NCCc1ccn(-c2ccc(F)cc2)n1)C1CCCO1 (stereo not drawn),Percent Effect,"30.3 µM, […]",99.62%
COc1ccc(C)cc1CN(Cc1nc(C)c(C)o1)C1CCN(C)C1 (stereo not drawn),Percent Effect,"30 µM, 30.03 µM",82.74%
O=C(Cc1ccsc1)NCC1OCCc2cn(CC3CC3)nc21 (stereo not drawn),Percent Effect,"30 µM, 30.03 µM",10.27%
O=C(CCSc1ccccc1F)N1CCN(c2cnccn2)CC1,Percent Effect,"30 µM, 30.03 µM",98.54%
Cc1ccc(C(=O)NS(C)(=O)=O)cc1S(C)(=O)=O,Percent Effect,"30 µM, 30.03 µM",7.017%
Cc1ccc(S(=O)(=O)Nc2ccc(C)c(C(=O)O)c2)s1,Percent Effect,"30 µM, 30.03 µM",-9.875%
Cc1ccc(S(C)(=O)=O)cc1C(=O)NS(=O)(=O)c1cccs1,Percent Effect,"30.3 µM, […]",-1.699%
Cc1ccc(S(C)(=O)=O)cc1C(=O)NS(=O)(=O)c1ccc(Cl)cc1,Percent Effect,"30.3 µM, […]",-20.93%
Cc1ccc(S(C)(=O)=O)cc1C(=O)NS(C)(=O)=O,Percent Effect,"30.3 µM, […]",76.39%
Cc1ccc(S(=O)(=O)NC(=O)c2cc(S(C)(=O)=O)ccc2C)s1,Percent Effect,"30.3 µM, […]",94.94%
Cc1ccc(F)cc1S(=O)(=O)Nc1ccc2c(C(=O)O)c[nH]c2c1,Percent Effect,10 µM,-37.32%
Clc1ccccc1-c1cc(CNc2ncnc3c2CCNCC3)no1,Percent Effect,"30 µM, 30.03 µM",-18.38%
O=C(CCNC(=O)c1cnccn1)Nc1ncc[nH]1,Percent Effect,"30 µM, 30.03 µM",-39.01%
O=C(Nc1cccc2c1CCCC2)c1cccnc1N1CCCNCC1,Percent Effect,"30.3 µM, […]",-17.09%
same,Percent Effect,"10 mM, 10 mM as filed; unlikely as a test dose",-111.4%
CS(=O)(=O)NC[C@]12COC[C@H]1CN(C(=O)C1CCSCC1)C2,Percent Effect,"30.3 µM, […]",-61.89%
CNC(=O)c1cn[nH]c1C1CCN(Cc2ccccc2OC)C1 (stereo not drawn),Percent Effect,"30.3 µM, […]",0.9318%
CC(C)c1ccc(CC(=O)N2CCCC3(CN(C)C(=O)O3)C2)cc1 (stereo not drawn),Percent Effect,"30.3 µM, […]",-36.52%
CC(C)c1nnc(CN2CCCC3(CC2)CN(C)C(=O)O3)o1 (stereo not drawn),Percent Effect,"30 µM, 30.03 µM",-4.839%
CC(C)c1ccc(CN2CCCC3(CC2)CN(C)C(=O)O3)cc1 (stereo not drawn),Percent Effect,"30.3 µM, […]",97.32%
CN(C)C(=O)CO[C@H]1CN(Cc2nccs2)[C@@H]2COC[C@H]12.O=C(O)C(F)(F)F,Percent Effect,"30.3 µM, […]",-75.65%
Cc1cc2nc(C(C)C)cc(N(C)CC3CCCN(CCO)C3)n2n1 (stereo not drawn),Percent Effect,"30.3 µM, […]",9.548%
Cc1nc(CN2CCCC(CCc3ccccc3F)C2)c[nH]1 (stereo not drawn),Percent Effect,"30.3 µM, […]",-5.303%
Cn1cc(CN2CCCC(CCc3ccc(F)c(F)c3)C2)cn1 (stereo not drawn),Percent Effect,"30 µM, 30.03 µM",-1.052%
Cc1nc(CN2CCCC(CCc3ccc(F)c(F)c3)C2)c[nH]1 (stereo not drawn),Percent Effect,"30.3 µM, […]",50.38%
Cc1nc(CN2CCCC(CCc3ccc(F)cc3F)C2)c[nH]1 (stereo not drawn),Percent Effect,"30 µM, 30.03 µM",47.76%
Cc1nc(CN2CCCC(CCc3ccccc3C)C2)c[nH]1 (stereo not drawn),Percent Effect,"30.3 µM, […]",-10.1%
Cc1nc(CN2CCCC(CCc3c(F)cccc3F)C2)c[nH]1 (stereo not drawn),Percent Effect,"30 µM, 30.03 µM",77.03%
CN(C)[C@@H]1CCN(S(=O)(=O)C2CC2)[C@H]1Cc1ccccc1.O=C(O)C(F)(F)F,Percent Effect,"30.3 µM, […]",-33.03%
O=C1CCNc2ncc(-c3ccccc3Cl)cc2CN1C1CC1,Percent Effect,"30.3 µM, […]",10.61%
Cl.O=C(NCc1ccc(Cl)cc1)C1=NOC2(CCNC2)C1 (stereo not drawn),Percent Effect,"30 µM, 30.03 µM",4.958%
Cc1ccc(NC(=O)Nc2c[nH]c(=O)[nH]c2=O)c(C)c1,Percent Effect,"30 µM, 30.03 µM",-29.58%
Cc1cc(CN2CCC3(CC2)COC(COCC2CC2)C3)no1.O=C(O)C(F)(F)F (stereo not drawn),Percent Effect,"30.3 µM, […]",4.372%
Cc1cncc(CN2C[C@@H](O)[C@H](Oc3ccccc3)C2)c1,Percent Effect,"30.3 µM, […]",6.651%
c1ccc(-c2cc(CN3C[C@@H]4CC[C@H](C3)N(CC3CC3)C4)on2)cc1,Percent Effect,"30 µM, 30.03 µM",-36.61%
c1ccc(-c2cc(CN3C[C@@H]4CC[C@H](C3)N(CC3CCC3)C4)on2)cc1,Percent Effect,"30 µM, 30.03 µM",58.21%
c1ccc(-c2nnc(CN3C[C@@H]4CC[C@H](C3)N(CC3CCC3)C4)o2)cc1,Percent Effect,"30 µM, 30.03 µM",-46.57%
O=C(O)C(F)(F)F.O=C(O)C(F)(F)F.O=C(c1n[nH]c2c1CN(C1CCOCC1)CC2)N1CCCC1,Percent Effect,"30.3 µM, […]",-4.414%
CCOc1ccc(N(C)Cc2nnc(C3CC3)o2)cc1,Percent Effect,"30.3 µM, […]",-683%
CCOc1ccc(N(C)Cc2nc(C)c(C)o2)cc1,Percent Effect,"30.3 µM, […]",96.05%
CCOc1ccc(N(C)Cc2nnc(C)o2)cc1,Percent Effect,"30.3 µM, […]",-136.8%
